ChEMBL document CHEMBL3433997, “St. Jude Leishmania screening dataset” (2016)

The compounds below were run against Hexose transporter 1 (Plasmodium falciparum) (UniProt O97467) (assay: ST_JUDE_LEISH: Cytotoxicity at 2uM final concentration against transgenic Leishmania Mexicana promastigotes LmPfHT that are glucose transport deficient and complemented with the Plasmodium falciparum hexose transporter. Activity is measured by DNA content using SYBR green in vitro).
Format: functional

**Q.** With `CCCN(C(=O)c1ccccc1C)c1nnc(-c2cccc(C)c2)s1` as the compound, how does the inhibition read?
**A.** The inhibition was -1.93%.

**Q.** `CC(Nc1ccc2c(c1)CCC2)C(=O)Nc1cc(C(F)(F)F)ccc1N1CCOCC1` (stereo not given) was tested. Which inhibition did it give?
**A.** The inhibition was 16.9%.

**Q.** `O=C(CCc1ccccc1)N[C@H](Cc1c[nH]c2ccccc12)C(=O)N1CCC(NCc2ccc3c(c2)Cc2ccccc2-3)CC1` was tested. Which inhibition did it give?
**A.** Its inhibition is 7.43%.

**Q.** `COc1ccc(C2CC(c3cccs3)=NN2C(=O)CNc2ccccc2F)cc1OC` (stereo not given) was tested. Which inhibition did it give?
**A.** The inhibition was 1.72%.

**Q.** `O=C(N[C@@H](Cc1ccccc1)C(=O)NCc1cccc(C(F)(F)F)c1)c1ccc(O)c(-c2ccc(Cl)c(Cl)c2)c1` was tested. Which inhibition did it give?
**A.** Its inhibition is 0.97%.

**Q.** Which inhibition does the source give for `CN(Cc1cccc(F)c1)C1CCN(c2cc(NC(=O)c3ccc(F)cc3)ccn2)CC1` here?
**A.** The inhibition was 6.01%.

**Q.** For `COc1cc(F)c2ncc(F)c([C@@H](O)CN3CCC(NCc4cc5c(cn4)OCCO5)CC3)c2c1`, which inhibition is on record?
**A.** The inhibition was 2.18%.

**Q.** `Nc1ncc(-c2cn[nH]c2)cc1-c1nc2ccc(Cl)cc2[nH]1` was tested. Which inhibition did it give?
**A.** Its inhibition is 3.75%.

**Q.** `O=C(Cn1c(CCc2cccc(F)c2F)nc(=O)c2ccccc21)N(Cc1ccc(-c2ccc(C(F)(F)F)cc2)cc1)C1CCN(C2CCOCC2)CC1` was tested. Which inhibition did it give?
**A.** Its inhibition is 2.37%.

**Q.** With `COc1cc(OC)c2c(c1Cl)O[C@]1(C2=O)C(=O)C(Cc2ccccc2)(Cc2ccccc2)C(=O)C[C@H]1C` as the compound, how does the inhibition read?
**A.** Its inhibition is 3.13%.

**Q.** Which inhibition does the source give for `Cc1ccccc1C1CCN(C2CCC(NC(=O)/C=C/c3cccc(C(F)(F)F)c3)CC2)CC1` (stereo not given) here?
**A.** The inhibition was 0.37%.

**Q.** `O=C(Nc1cccc(-c2nc3ccccc3s2)c1)c1ccccc1[N+](=O)[O-]` was tested. Which inhibition did it give?
**A.** Its inhibition is -0.02%.

**Q.** Which inhibition does the source give for `NS(=O)(=O)c1cccc(-c2ccc3c(O)ncnc3c2)c1` here?
**A.** The inhibition was 3.82%.

**Q.** Which inhibition does the source give for `CC(C)Cc1nc2nc(N)nc(N)c2cc1C(C)C` here?
**A.** The inhibition was 4.17%.

**Q.** How did the inhibition turn out when `O=C(Nc1ccc(N2CCCCC2)c(Cl)c1)c1ccc(Br)o1` was run?
**A.** Its inhibition is 2.17%.

**Q.** With `Fc1ccc(Nc2ccnc3cc(-c4cccc(CNCCN5CCOCC5)c4)ccc23)c(Cl)c1` as the compound, how does the inhibition read?
**A.** Its inhibition is 2.83%.

**Q.** How did the inhibition turn out when `COc1cccc(OC)c1OCCCOc1c(C)nc(N)nc1N` was run?
**A.** The inhibition was 1.79%.

**Q.** For `Cc1ccc(C2=NNC3(S2)C(=O)N(C)c2ccccc23)cc1` (stereo not given), which inhibition is on record?
**A.** The inhibition was 8.24%.

**Q.** How did the inhibition turn out when `O=C(Nc1ccccc1)N1CCOC(CCN2CCC(F)(F)CC2)(c2ccc(Cl)c(Cl)c2)C1` (stereo not given) was run?
**A.** The inhibition was 4.85%.

**Q.** With `CC(c1cccc(Nc2nccc(-c3c(-c4cccc(NC(=O)c5c(F)cccc5F)c4)nn4ccccc34)n2)c1)S(C)(=O)=O` (stereo not given) as the compound, how does the inhibition read?
**A.** The inhibition was 2.14%.

**Q.** How did the inhibition turn out when `COC(=O)Nc1cc(C(F)(F)F)ccc1N1CCCC(NS(=O)(=O)c2ccc(C(C)(C)C)cc2)C1` (stereo not given) was run?
**A.** The inhibition was 12.2%.

**Q.** Which inhibition does the source give for `O=C(NC1CCCC1)c1ccc(N2CCC(NCc3cccc(C(F)(F)F)c3)CC2)cc1` here?
**A.** The inhibition was -0.97%.

**Q.** `Cc1nc(-c2ccc(-c3ccc(NC(=O)c4coc5ccc(N6CC(C)NC(C)C6)cc45)cc3)c(C)c2)no1` (stereo not given) was tested. Which inhibition did it give?
**A.** Its inhibition is 5.16%.

**Q.** With `CCCc1cc(Cc2cnc(N)nc2N)cc(CC)c1O` as the compound, how does the inhibition read?
**A.** The inhibition was 0.94%.

**Q.** `COc1cc2nc(N(C)C)nc(Nc3ccc(OCc4ccccc4)cc3)c2cc1OC` was tested. Which inhibition did it give?
**A.** The inhibition was 1.34%.

The compounds below were run against Glucose transporter (Leishmania mexicana) (UniProt O61059) (assay: ST_JUDE_LEISH: Cytotoxicity at 2uM final concentration against transgenic Leishmania Mexicana promastigotes LmGT2 that are glucose transport deficient and complemented with the L. Mexicana glucose transporter 2. Activity is measured by DNA content using SYBR green in vitro).
Format: functional

**Q.** Which inhibition does the source give for `CN1CCN(Cc2ccc(-c3ccc4c(Nc5ccc(Oc6ccccn6)cc5)ccnc4c3)o2)CC1` here?
**A.** The inhibition was -1.97%.

**Q.** With `N#CCCN1CCN(Cc2cccc(-c3ccc(-c4nc5cc(C(F)(F)F)ccc5[nH]4)cc3)c2)CC1` as the compound, how does the inhibition read?
**A.** Its inhibition is 2.78%.

**Q.** For `CCCC(=O)c1cnc2cc(O)ccc2c1Nc1ccccc1C`, which inhibition is on record?
**A.** The inhibition was 0.57%.

**Q.** For `O=C(Nc1ccc(Cl)cc1C(=O)Nc1cccc(F)c1)c1ccc([N+](=O)[O-])cc1`, which inhibition is on record?
**A.** The inhibition was 1.58%.

**Q.** For `CO/C(=C\C=C\c1cc2cc(Cl)c(Cl)cc2[nH]1)C(=O)NC1CCN(CCNc2ccccc2)CC1`, which inhibition is on record?
**A.** The inhibition was 0.08%.

**Q.** With `O=C(c1ccc(F)c2ccccc12)N1CCc2cc3nccc(N4CCN5CCC[C@H]5C4)c3cc21` as the compound, how does the inhibition read?
**A.** The inhibition was 0.27%.

**Q.** How did the inhibition turn out when `COc1ccc(CNc2nc(Nc3cccc(C#N)c3)nc(Nc3cccc(C#N)c3)n2)cc1Cl` was run?
**A.** The inhibition was -1.38%.

**Q.** With `N=C(N)NC(=O)Nc1cc(Cl)c(Br)c(Cl)c1` as the compound, how does the inhibition read?
**A.** Its inhibition is 2.88%.

**Q.** With `CCCC(C)n1ccc2c3c(N)nc(N)nc3ccc21` (stereo not given) as the compound, how does the inhibition read?
**A.** The inhibition was 29.7%.

**Q.** `COc1ccc2nccc([C@@H](O)CN3CCC(NCc4nc5ccccc5[nH]4)CC3)c2c1` was tested. Which inhibition did it give?
**A.** The inhibition was -0.97%.

**Q.** How did the inhibition turn out when `COC(=O)Nc1cc(C(F)(F)F)ccc1N1CCC(CNS(=O)(=O)c2ccc(OC)cc2)CC1` was run?
**A.** Its inhibition is 6.14%.

**Q.** For `CCc1cn2c3c(cc(C(=O)N[C@@H](Cc4ccccc4)[C@H](O)CNCc4cccc(C)c4)cc13)N(C)S(=O)(=O)CC2`, which inhibition is on record?
**A.** The inhibition was 2.29%.

**Q.** `O=C(NCCCCN1CC=C(c2ccc3c(c2OCc2ccccc2)CCCC3)CC1)c1ccc(-c2ccc(C(F)(F)F)cc2)cc1` was tested. Which inhibition did it give?
**A.** Its inhibition is -2.15%.

**Q.** How did the inhibition turn out when `CC(C)c1ncc(-c2ccncc2)c(C2CCC(CNC(=O)c3cccnc3)CC2)n1` (stereo not given) was run?
**A.** The inhibition was 1.81%.

**Q.** How did the inhibition turn out when `CC(ON1C(N)=NC(N)=NC1(C)C)c1ccccc1` (stereo not given) was run?
**A.** The inhibition was 6.95%.

**Q.** Which inhibition does the source give for `CCCN(C(=O)c1ccccc1C)c1nnc(-c2cccc(C)c2)s1` here?
**A.** The inhibition was -2.31%.

**Q.** With `CC(Nc1ccc2c(c1)CCC2)C(=O)Nc1cc(C(F)(F)F)ccc1N1CCOCC1` (stereo not given) as the compound, how does the inhibition read?
**A.** The inhibition was 11.1%.

**Q.** `O=C(CCc1ccccc1)N[C@H](Cc1c[nH]c2ccccc12)C(=O)N1CCC(NCc2ccc3c(c2)Cc2ccccc2-3)CC1` was tested. Which inhibition did it give?
**A.** The inhibition was 7.1%.

**Q.** With `COc1ccc(C2CC(c3cccs3)=NN2C(=O)CNc2ccccc2F)cc1OC` (stereo not given) as the compound, how does the inhibition read?
**A.** The inhibition was 2.76%.

**Q.** With `O=C(N[C@@H](Cc1ccccc1)C(=O)NCc1cccc(C(F)(F)F)c1)c1ccc(O)c(-c2ccc(Cl)c(Cl)c2)c1` as the compound, how does the inhibition read?
**A.** Its inhibition is -2.02%.

**Q.** How did the inhibition turn out when `CN(Cc1cccc(F)c1)C1CCN(c2cc(NC(=O)c3ccc(F)cc3)ccn2)CC1` was run?
**A.** Its inhibition is 6.94%.

**Q.** With `COc1cc(F)c2ncc(F)c([C@@H](O)CN3CCC(NCc4cc5c(cn4)OCCO5)CC3)c2c1` as the compound, how does the inhibition read?
**A.** Its inhibition is 2.06%.

**Q.** `Nc1ncc(-c2cn[nH]c2)cc1-c1nc2ccc(Cl)cc2[nH]1` was tested. Which inhibition did it give?
**A.** The inhibition was 3.89%.

**Q.** How did the inhibition turn out when `O=C(Cn1c(CCc2cccc(F)c2F)nc(=O)c2ccccc21)N(Cc1ccc(-c2ccc(C(F)(F)F)cc2)cc1)C1CCN(C2CCOCC2)CC1` was run?
**A.** Its inhibition is 1.17%.

**Q.** How did the inhibition turn out when `COc1cc(OC)c2c(c1Cl)O[C@]1(C2=O)C(=O)C(Cc2ccccc2)(Cc2ccccc2)C(=O)C[C@H]1C` was run?
**A.** The inhibition was 2.6%.

**Q.** With `Cc1ccccc1C1CCN(C2CCC(NC(=O)/C=C/c3cccc(C(F)(F)F)c3)CC2)CC1` (stereo not given) as the compound, how does the inhibition read?
**A.** Its inhibition is 2.39%.

**Q.** `O=C(Nc1cccc(-c2nc3ccccc3s2)c1)c1ccccc1[N+](=O)[O-]` was tested. Which inhibition did it give?
**A.** Its inhibition is -0.15%.

**Q.** Which inhibition does the source give for `NS(=O)(=O)c1cccc(-c2ccc3c(O)ncnc3c2)c1` here?
**A.** Its inhibition is 5.44%.

**Q.** With `CC(C)Cc1nc2nc(N)nc(N)c2cc1C(C)C` as the compound, how does the inhibition read?
**A.** The inhibition was 1.5%.

**Q.** Which inhibition does the source give for `O=C(Nc1ccc(N2CCCCC2)c(Cl)c1)c1ccc(Br)o1` here?
**A.** Its inhibition is 2.35%.

**Q.** With `Fc1ccc(Nc2ccnc3cc(-c4cccc(CNCCN5CCOCC5)c4)ccc23)c(Cl)c1` as the compound, how does the inhibition read?
**A.** The inhibition was 2.84%.

**Q.** Which inhibition does the source give for `COc1cccc(OC)c1OCCCOc1c(C)nc(N)nc1N` here?
**A.** Its inhibition is 0.4%.

**Q.** `Cc1ccc(C2=NNC3(S2)C(=O)N(C)c2ccccc23)cc1` (stereo not given) was tested. Which inhibition did it give?
**A.** Its inhibition is 9.09%.

**Q.** With `O=C(Nc1ccccc1)N1CCOC(CCN2CCC(F)(F)CC2)(c2ccc(Cl)c(Cl)c2)C1` (stereo not given) as the compound, how does the inhibition read?
**A.** Its inhibition is 1.24%.

**Q.** `CC(c1cccc(Nc2nccc(-c3c(-c4cccc(NC(=O)c5c(F)cccc5F)c4)nn4ccccc34)n2)c1)S(C)(=O)=O` (stereo not given) was tested. Which inhibition did it give?
**A.** The inhibition was -0.68%.

**Q.** With `COC(=O)Nc1cc(C(F)(F)F)ccc1N1CCCC(NS(=O)(=O)c2ccc(C(C)(C)C)cc2)C1` (stereo not given) as the compound, how does the inhibition read?
**A.** Its inhibition is 7.77%.

**Q.** For `O=C(NC1CCCC1)c1ccc(N2CCC(NCc3cccc(C(F)(F)F)c3)CC2)cc1`, which inhibition is on record?
**A.** The inhibition was 0.59%.

**Q.** For `Cc1nc(-c2ccc(-c3ccc(NC(=O)c4coc5ccc(N6CC(C)NC(C)C6)cc45)cc3)c(C)c2)no1` (stereo not given), which inhibition is on record?
**A.** The inhibition was 6.24%.

**Q.** With `CCCc1cc(Cc2cnc(N)nc2N)cc(CC)c1O` as the compound, how does the inhibition read?
**A.** The inhibition was 0.25%.

**Q.** With `COc1cc2nc(N(C)C)nc(Nc3ccc(OCc4ccccc4)cc3)c2cc1OC` as the compound, how does the inhibition read?
**A.** Its inhibition is -0.07%.
